PubChem BioAssay (NCI)
This is part of a sample that, as a whole, favours compounds with a hit. Of some 83,000 tested, about 20% had one in any assay.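 Plates (96-well) were seeded with cells, treated with compound at one concentration, and incubated for 48 hours before percent growth was determined.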 Active and inactive are the calls of the source. The calls were made as follows: active = growth percent below 10; inactive = the rest.

How the values were obtained:
Test in all cases: NCI-60 one-dose screen, 48 h (100 = growth as untreated, 0 = no growth, -100 = all killed)
Details in all cases: 10 µM unless noted
[1] = test system: NCI-H226 lung
[2] = test system: NCI-H322M lung
[3] = test system: HOP-62 NSCLC
[4] = test system: NCI-H460 lung
[5] = test system: HOP-92 NSCLC
[6] = test system: NCI-H522 lung
[7] = test system: A549/ATCC NSCLC
[8] = test system: 786-0 renal
[9] = test system: COLO 205 colon

Measured: growth

CC1Cc2ccccc2N1NC(=O)c1ccc(Cl)c(S(N)(=O)=O)c1 (stereo not given)
inactive: [1] 97.8% | [2] 95.2% | [3] 95.8% | [4] 111% | [5] 44.9% | [6] 88% | [7] 107% | [8] 96.6% | [9] 108%

COc1cc(/C=C/c2c(C(C)=O)c(C)nc3ccccc23)cc(OC)c1OC
inactive: [1] 52.4% | [2] 51.3% | [3] 42.4% | [4] 15% | [5] 47.8% | [6] 24.6% | [7] 53.4% | [8] 42.4% | [9] 19%

COc1ccc2[nH]c(-c3ccccc3)c(/C=C(\C#N)S(=O)(=O)c3ccccc3)c2c1
inactive: [1] 99.5% | [2] 77.8% | [3] 79.1% | [4] 20% | [5] 63.2% | [6] 64.3% | [7] 45.1% | [8] 69.1% | [9] 46.6%

O=C(CCN1C(=O)/C(=C/c2ccc(O)cc2)SC1=S)Nc1ccc(Cl)cc1
inactive: [1] 97.8% | [2] 82.6% | [3] 84.8% | [4] 102% | [5] 85.9% | [6] 19.9% | [7] 92.1% | [8] 99.7% | [9] 120%

O=C(Nc1ccc(F)cc1F)c1cc(F)ccc1O
active: [1] 4.02% | [2] -6.69% | [4] 7.51% | [5] -29.9% | [6] -6.24%
inactive: [3] 16.4% | [7] 18% | [8] 13.3% | [9] 81.1%

CC(=O)c1ccc(Nc2nc(C(C)=O)c(C)s2)cc1
inactive: [1] 66.2% | [2] 82% | [3] 95.4% | [4] 97.8% | [5] 102% | [6] 87.9% | [7] 95.5% | [8] 95.8% | [9] 109%

CCCCNc1nc(NN2C(=O)c3cccc4cccc(c34)C2=O)nc(-n2cnc3ccccc32)n1
inactive: [1] 54.9% | [2] 92.7% | [3] 97.4% | [4] 102% | [5] 60.3% | [6] 89.5% | [7] 89.4% | [8] 97.7% | [9] 107%

COc1ccc(C(=O)C(C)C)c2ccccc12
inactive: [1] 105% | [2] 117% | [3] 99.8% | [4] 101% | [5] 83.6% | [6] 102% | [7] 129% | [8] 100% | [9] 113%

CN1CCN(CC(=O)N2c3cccc4cccc(c34)N(C(=O)CN3CCN(C)CC3)C2c2cn(-c3ccccc3)nc2-c2cccc([N+](=O)[O-])c2)CC1
inactive: [1] 88.2% | [2] 32.9% | [5] 42.9% | [7] 15.7%
active: [3] -20.2% | [4] 1.88% | [6] -3.45% | [8] -83.4% | [9] -68.5%

COC1=C(C)C(=O)c2c(c(CCCl)c3n2CCC3O)C1=O (stereo not given)
inactive: [5] 103%
active: [1] -30.8% | [2] -4.2% | [3] -11.2% | [4] 4.7% | [6] -46.1% | [7] 4.42% | [8] -21% | [9] -59.2%

O=C(CSc1nc2ccccc2[nH]1)Nc1cccc(Cl)c1
inactive: [1] 101% | [2] 96.3% | [3] 94.9% | [4] 103% | [5] 90.6% | [6] 89% | [7] 111% | [8] 101% | [9] 108%

c1ccc2c(-c3nc(-c4c[nH]c5ccncc45)cs3)c[nH]c2c1
inactive: [1] 78.5% | [2] 79.1% | [3] 49.3% | [5] 49.2% | [6] 56.3% | [7] 34.5% | [8] 64.9%
active: [4] -26.4% | [9] -77.8%

COc1ccc(CNC(=O)[C@H](O)[C@@H](N)Cc2ccccc2)cc1
inactive: [1] 98.8% | [2] 105% | [3] 119% | [4] 106% | [5] 72.8% | [6] 95.6% | [7] 108% | [8] 97.9% | [9] 114%

Cc1cc(=O)[nH]c(=O)n1Cc1cn(-c2c3ccccc3nc3ccccc23)nn1
active: [6] -74.3%
inactive: [1] 105% | [2] 105% | [3] 95.6% | [4] 99.3% | [5] 67.6% | [7] 92.3% | [8] 79.4% | [9] 96.1%

COc1ccc(C(Cc2ccccc2)NCCN2CCOCC2)cc1 (stereo not given)
inactive: [1] 109% | [2] 95.7% | [3] 93.1% | [4] 107% | [5] 106% | [6] 71.1% | [7] 97.8% | [8] 89.4% | [9] 96.1%

BrCCCc1n(Cc2ccc3ccccc3c2)c2ccccc2[n+]1Cc1ccc2ccccc2c1
inactive: [2] 11.9%
active: [1] -72.6% | [3] -65.7% | [4] -88.4% | [5] -77% | [6] -52.3% | [7] -54.1% | [8] -90.7% | [9] -61.2%

CCc1cccc2c3c(sc12)C(c1ccc(Cl)cc1)C(C#N)=C(N)O3 (stereo not given)
active: [9] 9.3%
inactive: [1] 41.2% | [2] 49.6% | [3] 36.9% | [5] 66.7% | [6] 16.8% | [7] 34.6% | [8] 26.9%

Cc1cc(=O)oc2cc(OC(=O)N3CCN(C)CC3)ccc12
inactive: [1] 101% | [2] 105% | [3] 104% | [4] 107% | [5] 103% | [6] 98.9% | [7] 103% | [8] 108% | [9] 116%

Cc1nc2cnc(N)c(C#Cc3cncc(C(=O)Nc4ccc(CN5CCN(C)CC5)c(C(F)(F)F)c4)c3)c2nc1C
inactive: [3] 11.9% | [8] 35%
active: [1] 3.74% | [2] -5.35% | [4] 4.26% | [5] -39% | [6] 4.74% | [7] 2.19% | [9] -17.5%

Cc1nc(/N=C(\N)NC(=O)Nc2ccccc2Cl)sc1C
inactive: [1] 68% | [2] 51% | [3] 45% | [4] 12.1% | [5] 64.6% | [6] 18.6% | [7] 47.8% | [8] 57.1% | [9] 12.2%

N#CC1=C(N)Oc2c(sc3c(Br)cccc23)C1c1ccc([N+](=O)[O-])cc1 (stereo not given)
inactive: [1] 58.9% | [2] 40.6% | [3] 26.6% | [7] 24.7% | [8] 10.2%
active: [4] -7.51% | [5] -7.19% | [6] -6.47% | [9] -49.7%

NCCNc1nc2ccccc2c2c(=O)c3cc(F)ccc3sc12
active: [9] -1%
inactive: [1] 96% | [2] 72.6% | [3] 76.5% | [4] 12.2% | [5] 59.1% | [6] 79.4% | [7] 66.1% | [8] 73.5%

CNCCCNc1nc2ccccc2c2c(=O)c3cc(OC)ccc3sc12
active: [4] 5.64% | [9] -1.42%
inactive: [1] 95.6% | [2] 85.7% | [3] 80.2% | [5] 52.4% | [6] 85.7% | [7] 76.1% | [8] 79.1%

NCCCNc1nc2ccccc2c2c(=O)c3cc(F)cc(Cl)c3sc12
active: [4] -74%
inactive: [1] 88.9% | [2] 87.7% | [3] 92.6% | [5] 70.4% | [6] 92.9% | [7] 79.1% | [8] 86.3% | [9] 106%
